Screening data from PubChem BioAssay.
SARS PLpro yeast: SARS-CoV PLP inhibition in yeast | S. cerevisiae expressing SARS-CoV PLpro, growth rescue | Potency, µM (doses to about 32.9 µM), inactives show top-dose activity, positive = growth rescue, usual class: activators | hit rate 0.19% among 330,000 | AID 485353; calls by dose curve; further: potency means the concentration at half of the fitted maximal effect; 0% is about no effect; nearly all actives have a fitted effect of over 55% in size
MARV entry inh: inhibitors of Marburg virus binding or cell entry; Marburg virus pseudotyped entry inhibition, cell reporter; AID 540276; hit rate 1.8% among 300,000; Potency, µM (doses to about 37.8 µM), inactives show at the highest dose activity change, negative = inhibition, hits mostly inhibitors; calls by dose curve; tested in HEK293 cells; further: potency means the concentration at half of the fitted maximal effect; on the % scale 0 is the no-effect control and ±100 the full control effect
HCMV antiviral: inhibitors of human cytomegalovirus; hit rate 4.5% among 410,000; AID 1259415; activity change, negative = inhibition, % at 57.5 µM; HFF cells, HCMV-luciferase reporter, 72 h; active compounds read low; in the data active means activity change below about -60%; inconclusive means no clear call, values can overlap the other calls; inactive means above about -39%; further: on the % scale 0 is the no-effect control and ±100 the full control effect
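Two-dose cell screen: HFF monolayers treated with compounds and infected with luciferase-expressing HCMV at 1 PFU/cell, 72 h at 37C, then lysed for luciferase measurement.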
Lassa entry inh: blocks Lassa virus binding to or entry into cells; Lassa virus pseudotype entry inhibition, cell reporter; hit rate 1.2% among 300,000; Potency, µM (highest dose often 37.9 µM), for the others: top-dose activity change, negative = inhibition, usual class: inhibitors; AID 540256; calls by dose curve; tested in HEK293 cells; further: potency means the concentration at half of the fitted maximal effect; on the % scale 0 is the no-effect control and ±100 the full control effect; nearly all actives have a fitted effect of over 50% in size
FMDV inh: antivirals against foot and mouth disease virus | FMDV antiviral cell-based qHTS | Potency, µM (series often up to 57.9 µM), for inactives: at the top dose activity change, negative = inhibition, usual class: inhibitors | hit rate 1.2% among 410,000 | AID 1159524; calls by dose curve; tested in HEK293T cells; further: read-out not given here; potency means the concentration at half of the fitted maximal effect; on the % scale 0 is the no-effect control and ±100 the full control effect; nearly all actives have a fitted effect of over 45% in size
HCV inhibitor: HCV inhibition; Huh7.5.1 HCVcc-Cre infection, luciferase reporter, 44 h; Potency, µM (top dose mostly 41.8 µM), for inactives: at the highest dose activity change, negative = inhibition, usual class: inhibitors; hit rate 3.4% among 340,000; AID 651820; active means well fitted inhibition curve with a large enough effect; inconclusive means small, poorly fitted or top-dose-only effect, or another doubt; inactive means no such curve, though single readings can be large or run the other way; further: potency means the concentration at half of the fitted maximal effect; on the % scale 0 is the no-effect control and ±100 the full control effect
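HCVcc-Cre virus at an moi near 0.5 was added right after compound to cells cultured 4 h from seeding (1,000 cells/well). Luciferase activity was determined 44 h later, 15 min after substrate addition at RT.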
* marks the source's active call; other numbers are inactive results; ? = inconclusive; . = no result shown; [ ] = dose if it differs, or a comment. In the library only some 8% were active in any assay of this set; here they are far more common.

SMILES	SARS PLpro yeast	MARV entry inh	HCMV antiviral	Lassa entry inh	FMDV inh	HCV inhibitor
CCSC1=C(C#N)[C@@H](c2cccs2)C(C(=O)OC)=C(C)N1	.	25.8%	.	.	.	.
COc1ccc(C2(O)CCN(C(=O)NC3CCCCC3)CC2)cc1	-2.3%	3.66µM*	8.3	-6.5%	4.8%	11.4%
COc1ccc(N=c2scc(-c3ccc(OC)cc3)n2CCO)cc1	-0.3%	-29.4%	-74.0*	?	-1.9%	6.31µM*
CCN(Cc1ccccc1)c1ncnc2c1nnn2C	.	.	1.5	-18.8%[46.1 µM]	0.0%	.
Cc1ccc(CN2CCCCC2C(=O)Nc2ccc(Oc3cccnc3)cc2)o1 (centres undefined)	-5.4%	?	-32.7	-22.2%	5.0%	?
Cc1[nH]c2ccc(OC(F)(F)F)cc2c1CCNCc1cccc([N+](=O)[O-])c1	-4.2%	?	?	10.4%	-19.1%	?
CCOc1ccc(N2CC(NC(=O)C3CCCCC3)CC2=O)cc1 (centres undefined)	.	.	-6.0	-25.9%[46.1 µM]	-4.8%	.
CCN(CC)S(=O)(=O)c1cc(C)ccc1NC(=S)Nc1cccnc1	-0.3%	11.2µM*	-68.8*	?	-8.5%	11.2µM*
CCOC(=O)/C(=C\c1cn(C)c2ccccc12)[N+](=O)[O-]	1.8%	13.7%	89.6	0.2%	28.2µM*	7.5%
CNS(=O)(=O)c1cccc(C(=O)OCCCOC(=O)c2cccc(S(=O)(=O)NC)c2)c1	-2.6%	-15.0%	-16.9	?	0.0%	11.2µM*
CCOC(=O)Cc1csc(NC(=S)NC(=O)c2ccc(C)cc2)n1	-21.5%	.	-96.0*	.	-0.9%	-1.8%
O=C(CCn1c(=O)c2cccn2c2cccnc21)N1CCN(c2ccccc2F)CC1	.	.	17.4	17.0%[46.1 µM]	5.5%	.
CCCCCCN1C[C@@H](n2cc(COC(=O)c3ccccc3)nn2)[C@H](O)C[C@H]1c1ccccc1	.	.	.	13.4%[46.1 µM]	.	.
CCO[C@H]1[C@H](NC(=O)c2cccnc2)c2ccccc2C12CCN(C(=O)c1ccoc1)CC2	.	.	.	.	-6.3%	.
C/C=C(\C)C(=O)OC1[C@H](OC(C)=O)C2(CO)C(CC1(C)C)C1=CCC3C4(C)CCC(O[C@@H]5O[C@H](C(=O)O)[C@@H](O[C@@H]6O[C@H](CO)[C@@H](O)[C@H](O)[C@H]6O)[C@H](O)[C@H]5O[C@H]5O[C@H](CO)[C@@H](O)[C@H](O)[C@H]5O)[C@](C)(CO)C4CCC3(C)[C@]1(C)C[C@H]2O (some centres undefined)	.	.	.	.	28.2µM*	3.16µM*
CCCCCC(=O)N1C[C@@H](O)[C@H](n2cc(-c3ccc(F)cc3)nn2)C[C@H]1c1ccc(C)cc1	.	.	.	8.6%[46.1 µM]	.	.
O=c1c2ccc(Cl)cc2nc(-c2cccc(C(F)(F)F)c2)n1O	-51.1%	?	-103.2*	2.51µM*	?	?
O=C(NCCC1=CCCCC1)c1ccc([N+](=O)[O-])cc1	-19.1%	?	-17.0	?	3.5%	6.9%
Cc1noc(C)c1-c1cc(NC2CC2)ncn1	.	.	.	.	-11.7%	.
COc1ccc(NC(=O)Cn2c(=O)n(-c3cccc(C)c3)c(=O)c3c2c2cc(C)ccc2n3C)cc1Cl	.	-10.2%[46.1 µM]	8.0	?	-13.6%	.
NC(=O)c1ccsc1NC(=O)CSc1nnc(Nc2ccccc2)s1	1.7%	?	-63.1*	?	?	?
O=C(CSc1ncn[nH]1)N1N=C2/C(=C/c3ccccc3)CCCC2C1c1ccccc1 (centres undefined)	?	-4.3%	-90.2*	.	-23.0%	-24.6%
COC(=O)C(Cc1c[nH]c2ccccc12)NC(=O)COc1cccc(C)c1 (centres undefined)	.	.	35.2	?	7.4%	.
COc1ccc2cc(CNc3ccc(C)cc3)c(=O)n(CC(=O)Nc3cccc(C(F)(F)F)c3)c2c1	.	.	1.1	-2.5%[46.1 µM]	5.7%	.
CCOC(=O)[C@]12CCC=C1N(Cc1ccc(Cl)cc1Cl)C(=O)[C@H](CC(=O)NCc1ccc(OC)c(OC)c1)C2	.	.	-92.6*	.	?	.
SMILES	SARS PLpro yeast	MARV entry inh	HCMV antiviral	Lassa entry inh	FMDV inh	HCV inhibitor
COc1c(C)cc(C(=O)C2CCCN(Cc3cnc(N4CCOCC4)s3)C2)cc1C (centres undefined)	0.1%	.	-24.8	.	-19.3%	11.2µM*
O=C(Nc1ccccc1)C1CCCN1C(=O)Nc1ccccc1[N+](=O)[O-] (centres undefined)	0.2%	-0.3%	-61.5*	-6.4%	-11.8%	-13.7%
Cc1ccccc1CCNC(=O)c1ccc(Cn2c(=O)c3cccn3c3cccnc32)cc1	.	.	-8.9	-23.5%[46.1 µM]	-27.5%	.
CC1=C(C(=O)N(C(C)C)C(C)C)CC(CC(=O)NCCCCc2ccccc2)C(=O)N1Cc1ccc(C(C)(C)C)cc1 (centres undefined)	.	.	-104.6*	.	?	.
CCOc1ccc(CCNC(=O)c2c3c(nc4ccccc24)C(=O)N(C2CCCCC2)C3)cc1	.	.	7.7	-23.4%[46.1 µM]	-3.5%	.
COc1ccc(-c2nc3cnc(N(C)C)nc3n(C[C@H]3CCCO3)c2=O)cc1	.	.	.	.	0.7%	.
CCOc1cc(/C=C/C(=O)c2ccc(OC)c(CN3CCOCC3)c2)cc(Br)c1O	1.1%	?	-98.0*	?	-2.6%	?
O=c1c2ccccc2[nH]c(=S)n1Cc1cccs1	18.9%	8.2%	-68.2*	1.4%	44.5%	10.4%
O=C(NCCC1=CCCCC1)c1ccc(F)cc1	-1.5%	?	-29.1	10µM*	?	1.0%
CC(C)=Cc1cccc2[nH]c(O)c(N=Nc3ccc(S(N)(=O)=O)cc3)c12	.	.	.	3.97µM*	.	.
Cn1c(=O)c2c(nc(N/N=C/c3ccc(OC(=O)c4ccco4)cc3)n2Cc2ccccc2)n(C)c1=O	-5.4%	?	71.6	10µM*	12.6µM*	?
CN(C)CC1CCC/C(=C/c2ccc(Cl)cc2)C1=O (centres undefined)	.	-3.1%	0.5	?	39.8µM*	?
CCC[C@@H]1NC(=O)CNC(=O)[C@H](Cc2ccccc2)NC(=O)[C@H]([C@H](C)O)NC(=O)[C@H](CCC(N)=O)NC(=O)C(C(C)C(C)Cl)NC(=O)[C@H](CC(C)C)N(C)C(=O)[C@H](C)NC(=O)CC(O)C(NC(=O)[C@@H](CC(C)C)NC=O)C(C)OC1=O (some centres undefined)	.	.	18.3	.	.	.
CC(=O)C1=NN(c2ccccc2)C(c2ccc3c(c2)OCO3)N1c1ccccc1 (centres undefined)	3.2%	0.7%	?	-17.0%	-23.5%	?
COc1ccccc1N1CCN(c2ccnc3cc(Cl)ccc23)CC1	-8.9%	?	-63.3*	?	-11.4%	?
COc1ccccc1N1CCN(/N=C/c2ccc([N+](=O)[O-])cc2)CC1	18.0%	.	59.6	.	24.6%	11.2µM*
Cn1cccc1C(=O)OCc1ccc(F)cc1	-1.1%	-0.2%	-74.9*	5.0%	24.5%	13.5%
O=[N+]([O-])c1cccc(C2NCC(c3ccccc3Cl)c3c2[nH]c2ccccc32)c1 (centres undefined)	-19.0%	?	20.1	14.1µM*	0.0%	-6.2%
CCOC(=O)C1(CCCc2ccccc2)CCN(Cc2cn(CC)nc2C)CC1	0.0%	8.91µM*	?	?	?	11.2µM*
CCN(c1ccccc1)S(=O)(=O)c1nnc(NC(=O)C(C)Oc2ccccc2)s1 (centres undefined)	.	.	-5.2	?	-11.9%	.
COc1ccc([C@H]2CC(=O)C=C(c3cc(F)ccc3F)C2)cc1OC	2.3%	.	-2.8	.	31.6µM*	11.2µM*
COc1ccc(Nc2nnc(SC(C(=O)Nc3cc(C)ccc3C)c3ccccc3)s2)cc1 (centres undefined)	-0.2%	?	-99.7*	?	-6.6%	?
CCOc1ccccc1NC(=O)CSc1ccc2nnc(CCNS(=O)(=O)c3ccccc3)n2n1	.	.	18.8	6.2%[46.1 µM]	8.0%	.
